# Measurements: ChEMBL document CHEMBL3988442, “University of Dundee, Small-Polar-MMV Screening Library” (2021)
# Screen size: about 48,000 compounds; about 13,000 (27%) showed an effect of 50% or more. The list shows a part of the results.
# Test system: Wolbachia pipientis
# Assay: Anti-Wolbachia Cell-Based Screen
# Assay type: functional
# Parameters: scale not given: in the data most compounds retested in dose-response had high values
# Conditions: 5 µM
row,Structure (SMILES),Percent Effect
1,CCN(CCc1ccccc1)Cn1nc(C)c2c(C)onc2c1=O,9.974%
2,Cc1csc(CN2C[C@@H]3CN(C)CCO[C@@H]3C2)n1,8.009%
3,CC(Cc1c(F)cccc1F)NC(=O)CN(CC(N)=O)C(C)C (configuration not stated),2.304%
4,Cc1cnc(N2CCC3(CCCCN3C)C2)nc1.O=C(O)C(F)(F)F (configuration not stated),-23.72%
5,O=C(COc1cccc(F)c1)N1C[C@@H](O)[C@H](N2CCCC2)C1,-2.251%
6,O=C(c1cccnc1)N1C[C@@H]2CC[C@H](C1)N(Cc1ncc[nH]1)C2,-11.14%
7,Cc1nc(C)c(CC(=O)N2C[C@@H]3CC[C@H](C2)N(CC2CCC2)C3)c(=O)[nH]1,-4.383%
8,O=C(C1CCCCC1)N1C[C@@H]2CCNC[C@@H]21,-27.82%
9,COc1cccc(C2=CCN(CCN3CCCC3=O)CC2)c1,-10.09%
10,CN(C)C(=O)CN1CCO[C@H]2CN(c3ccccn3)C[C@H]21,-17.61%
11,O=C(COc1cccc(F)c1)N1C[C@@H](O)[C@H](N2CCOCC2)C1,106.1%
12,Cc1ccccc1CNCC(O)c1ccc(OC(C)C)cc1 (configuration not stated),14.53%
13,OC[C@@H]1[C@H]2CN(c3ccccn3)CCN2C[C@H]1c1ccccc1,110.4%
14,c1ccc(CN2CCN3C[C@H](Oc4cccnc4)C[C@H]3C2)nc1,-1.108%
15,CO[C@H]1COCCN(Cc2c[nH]c3ccccc23)C1,-3.317%
16,CN(C)C(=O)CN1CC[C@H]2[C@H]1CCN2c1ncccn1.O=C(O)C(F)(F)F.O=C(O)C(F)(F)F,-4.997%
17,Cc1cc(C)nc(N2CCCC2c2cccnc2)n1 (configuration not stated),-35.57%
18,O=C1CSC(c2ccncc2)c2c[nH]nc2N1 (configuration not stated),107.2%
19,Cc1cc(CN2C[C@H]3CC[C@@H]2CN(Cc2[nH]cnc2C)C3)on1,1.495%
20,COCCN1C(=O)C2(CCN(CC3CC3)CC2)c2ccccc21.O=C(O)C(F)(F)F,100.2%
21,Cc1cc(CN2C[C@@H]3COC[C@]3(CNC(=O)c3ccco3)C2)no1.O=C(O)C(F)(F)F,-9.998%

row,Structure (SMILES),Percent Effect
1,Cc1cccc(CO[C@@H]2CC[C@H]3[C@H]2OCCN3Cc2ccsc2)n1.O=C(O)C(F)(F)F.O=C(O)C(F)(F)F,-22.6%
2,Cc1ncsc1CN1C[C@H](OCc2ccncc2)[C@H]2OCCC[C@H]21.O=C(O)C(F)(F)F.O=C(O)C(F)(F)F,-13.88%
3,COC1CCC[C@@H]2CN(Cc3csc(C)n3)C[C@H]12.O=C(O)C(F)(F)F (some centres not stated),-10.37%
4,Cc1ccnc(NCCNC(=O)C2CC3(CCNCC3)CN2C)c1 (configuration not stated),2.033%
5,COc1ccccc1OCC(=O)N1CCN(Cc2noc(C)n2)CC1,5.502%
6,CC(=O)N1CCN(Cc2ccncc2)CC2(CC(=O)N(C)C2)C1.O=C(O)C(F)(F)F.O=C(O)C(F)(F)F (configuration not stated),112.8%
7,CN1CCC2(CCN(C(=O)c3cccnc3)C2)C1 (configuration not stated),103.3%
8,CN1C(=O)C2(CCN(Cc3nccn3C)CC2)c2ccccc21.O=C(O)C(F)(F)F,-27.57%
9,COc1ccc(CC(=O)N2CCN(Cc3ccco3)C[C@@H]2C)cc1OC,120.6%
10,CC[C@H]1CN2CC[C@H]1C[C@@H]2CNC(=O)Nc1ccc(Br)cc1,-5.559%
11,NC(=O)CC1CC2(CCNCC2)c2cc(F)ccc21.O=C(O)C(F)(F)F (configuration not stated),111.2%
12,CN(C)CCN(C)C(=O)Cc1ccc2c(c1)OCCO2.O=C(O)CC(O)(CC(=O)O)C(=O)O,107.5%
13,O=C(Cc1cccs1)N1C[C@@H]2OCCN(CC3CCCO3)[C@@H]2C1.O=C(O)C(F)(F)F (some centres not stated),-0.9645%
14,COCC(=O)NC[C@H]1C[C@@H]2CCN1C[C@@H]2CN1CCc2ccccc2C1,-3.386%
15,CC(C)CN1CCC2(CC1)C(=O)Nc1ccc(C(=O)NC(C)C)cc12.O=C(O)C(F)(F)F,99.87%
16,Fc1cccnc1O[C@@H]1CC[C@H]2[C@H]1OCCN2Cc1nccs1.O=C(O)C(F)(F)F.O=C(O)C(F)(F)F,0.8031%
17,CC(Cc1c(F)cccc1F)NC(=O)NCc1ncnn1C (configuration not stated),1.27%
18,NCC1(c2cccc(C(F)(F)F)c2)CCCCC1,-7.297%
19,Cc1ccc(N2C[C@@H]3CN(Cc4csc(C)n4)CCO[C@@H]3C2)nn1.O=C(O)C(F)(F)F.O=C(O)C(F)(F)F,2.819%
20,CCN(CCN1CCCCCC1)C(=O)COc1cccnc1,-15.49%
21,O=C(O)C(F)(F)F.O=C(O)C(F)(F)F.c1ccc(CO[C@H]2CC[C@H]3[C@H]2OCCN3Cc2nccs2)nc1,-10.71%

row,Structure (SMILES),Percent Effect
1,CN(C)C(=O)c1ccc(-c2cccc3c2CCNC3)cc1,85.47%
2,CC(C)N(C)Cc1cncc2c1CCN(Cc1cccs1)C2.Cl.Cl.Cl,94.28%
3,Cl.FC(F)CNc1cnc(C2CCNCC2)cn1,73.95%
4,CN(C)C(=O)N1CCCC2(CCN(Cc3ccncc3)C2)C1 (configuration not stated),-11.09%
5,O=C(O)C(F)(F)F.O=C(O)C(F)(F)F.O=C1CC2(CCN(Cc3ccncc3)C2)CN1c1cccc(F)c1 (configuration not stated),10.56%
6,Cc1nn(C)c2nc(N3CCCCC3c3cccnc3)sc12 (configuration not stated),116.8%
7,COCCN1CCO[C@@H]2CN(Cc3ccccn3)C[C@@H]2C1.O=C(O)C(F)(F)F.O=C(O)C(F)(F)F.O=C(O)C(F)(F)F,-10.28%
8,CO[C@H]1CCN(Cc2ccccn2)[C@@H]2CN(Cc3ccco3)C[C@H]12.O=C(O)C(F)(F)F.O=C(O)C(F)(F)F.O=C(O)C(F)(F)F,-3.065%
9,CC(C)=CCN1C[C@H]2CC[C@@H]1CN(C(=O)CSc1ccncc1)C2,19.74%
10,CC1=NOC2(CCN(Cc3c[nH]c4ccccc34)CC2)C1,112.6%
11,Cc1cc(N2CCCN3CCC[C@H]3C2)n2nc(C)c(C)c2n1,20.9%
12,Nc1cc(-c2cccc3c2CCNC3)ncn1,9.212%
13,CO[C@H]1CCN(Cc2cccs2)[C@@H]2CN(Cc3ccncc3)C[C@H]12.O=C(O)C(F)(F)F.O=C(O)C(F)(F)F.O=C(O)C(F)(F)F,110%
14,CC(C)NC(=O)c1ccc2c(c1)C1(CCN(C(C)C)CC1)C(=O)N2.O=C(O)C(F)(F)F,106.4%
15,COCc1cncc2c1CCN(Cc1cccnc1)C2,101.9%
16,Cc1cnc(N2CCc3c(cnc(C)c3C(=O)O)C2)nc1.O=C(O)C(F)(F)F,-4.301%
17,Cn1cc(CN2C[C@@H]3OCCN(c4ncccn4)[C@@H]3C2)cn1.O=C(O)C(F)(F)F.O=C(O)C(F)(F)F,9.697%
18,c1ccc(CN2C[C@@H]3OCCN(c4cccnc4)[C@@H]3C2)nc1,-16.65%
19,COc1ccc(C(=O)C2CCCN(Cc3ccc(C)o3)C2)c(OC)c1 (configuration not stated),-6.752%
20,O=C(O)C(F)(F)F.O=C(O)C(F)(F)F.O=C1N(c2cccnc2)CCC12CCCN(Cc1ccco1)C2 (configuration not stated),8.384%
21,CC(=O)c1cc(C(=O)N2CC[C@@H]3CC[C@H](C2)N3C)c(=O)[nH]c1C,-5.325%

row,Structure (SMILES),Percent Effect
1,CC(Cn1cccn1)NCc1csc(-c2cccs2)n1 (configuration not stated),1.256%
2,c1coc(CN2CC[C@@H]3O[C@@H](COCc4ccncc4)CC[C@@H]32)c1,67.65%
3,CCCS(=O)(=O)N1CCOC2(CCCN(Cc3ccccn3)C2)C1.O=C(O)C(F)(F)F (configuration not stated),106.1%
4,CC(C)CN1CCC2(CC(C(=O)NCc3cccnc3)=NO2)C1 (configuration not stated),-7.517%
5,Cc1cc(C)c(CNc2nc3ccccc3cc2CO)c(=O)[nH]1,34.93%
6,O=C(C1CCC1)N1CCN(Cc2cccnc2)[C@H]2CS(=O)(=O)C[C@H]21,-3.397%
7,Cc1nn(C)c2ncc(S(=O)(=O)N3CCN4CCCC4C3)cc12 (configuration not stated),-0.5952%
8,CCS(=O)(=O)NC[C@]12COC[C@H]1CN(Cc1ccncc1)C2.O=C(O)C(F)(F)F.O=C(O)C(F)(F)F,-4.372%
9,CO[C@H]1CCN(S(=O)(=O)N(C)C)[C@@H]2CN(Cc3cccnc3)C[C@H]12.O=C(O)C(F)(F)F.O=C(O)C(F)(F)F,0.8682%
10,CN(C)[C@@H]1CN(C(=O)Cc2ccc(F)cc2)[C@@H]2CCCO[C@H]12.O=C(O)C(F)(F)F,85.9%
11,Cl.O=C(N1CCOCC1)N1CCC2(CCNC2)C1 (configuration not stated),-12.19%
12,CO[C@H]1CCN(c2ncc(F)cn2)[C@@H]2CN(Cc3ccco3)C[C@H]12.O=C(O)C(F)(F)F.O=C(O)C(F)(F)F,23.38%
13,O=C(O)C(F)(F)F.O=C(O)C(F)(F)F.c1cncc(COC[C@H]2CC[C@H]3[C@H](CCN3Cc3nccs3)O2)c1,8.415%
14,COCCN1CCN(Cc2ccco2)Cc2ccc(C)nc21.O=C(O)C(F)(F)F.O=C(O)C(F)(F)F,-4.487%
15,CC(C)N1[C@H](CN(C)C)C[C@@H]2CN(c3ncc(F)cn3)CC[C@@H]21.O=C(O)C(F)(F)F.O=C(O)C(F)(F)F.O=C(O)C(F)(F)F,3.695%
16,Cl.N#CC1(C(=O)NCC2CCC3(CCNCC3)O2)CC1 (configuration not stated),-12.24%
17,CC(C)N1CCC2(CC1)C(=O)N(CCN(C)C)c1ccccc12.O=C(O)C(F)(F)F.O=C(O)C(F)(F)F,103.6%
18,COc1cc(CNCC(O)c2ccc(F)c(F)c2)cc2c1OCO2 (configuration not stated),-3.918%
19,Cc1cnc(N2CCC3(CC2)CN(Cc2cccs2)CCO3)nc1.O=C(O)C(F)(F)F.O=C(O)C(F)(F)F,102.1%
